# Results published in the supplement of paper PMC6555819.
# Legend:
# Assay in all cases: PBM binding z-score (relative to random genomic background probes); higher = stronger binding; sequences stand for … in GC…GCGATTGACAGCGTAGAATGAAGG
# [1] = test system: FXR:RXRa (NR concentration 270 nM, RXRa partner concentration 90 nM)
# Outline: (§1)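 Binding buffer was PBS pH 7.4 with 2% milk, 0.02% Triton X-100, 1 mM DTT, 0.2 mg/mL BSA and 0.4 mg/ml salmon testes DNA. In it, ligand-free nuclear receptor dimers were incubated 1 h on custom Agilent 4×180K protein-binding microarrays carrying double-stranded probes. Antibodies against each partner (one per run) detected binding, and z-scores were calculated against random background probes after regression normalization of scanned fluorescence.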
# [2] = test system: LXRa:RXRa (NR concentration 270 nM, RXRa partner concentration 90 nM)
# Outline: as §1
# [3] = test system: LXRa homodimer (NR concentration 270 nM)
# Outline: as §1
# [4] = test system: LXRb:RXRa (NR concentration 270 nM, RXRa partner concentration 90 nM)
# Outline: as §1
# [5] = test system: LXRb homodimer (NR concentration 270 nM)
# Outline: as §1
# [6] = test system: PPARa:RXRa (NR concentration 270 nM, RXRa partner concentration 90 nM)
# Outline: as §1
# [7] = test system: PPARg:RXRa (NR concentration 180 nM, RXRa partner concentration 90 nM)
# Outline: as §1
# [8] = test system: PPARg:RXRa 270nM:90nM, anti-RXR (NR concentration 270 nM, RXRa partner concentration 90 nM)
# Outline: as §1
# [9] = test system: PPARg:RXRa 30nM:10nM, anti-RXR (NR concentration 30 nM, RXRa partner concentration 10 nM)
# Outline: as §1
# [10] = test system: PPARg:RXRa 90nM:30nM, anti-RXR (NR concentration 90 nM, RXRa partner concentration 30 nM)
# Outline: as §1
# [11] = test system: PPARg:RXRa DBDmut IVT, anti-RXR (DBD mutation: RXRa K156A/R161A, NR concentration 270 nM, RXRa partner concentration 90 nM)
# Outline: as §1
# [12] = test system: PPARg:RXRa IVT, anti-PPARg (NR concentration 270 nM, RXRa partner concentration 90 nM)
# Outline: as §1
# [13] = test system: PPARg DBDmut:RXRa IVT, anti-PPARg (DBD mutation: PPARg1 K132A/R137A, NR concentration 270 nM, RXRa partner concentration 90 nM)
# Outline: as §1
# [14] = test system: PPARg DBDmut IVT, anti-PPARg (DBD mutation: PPARg1 K132A/R137A, NR concentration 270 nM)
# Outline: as §1
# [15] = test system: PPARg homodimer (NR concentration 180 nM)
# Outline: as §1
# [16] = test system: PXR:RXRa (NR concentration 270 nM, RXRa partner concentration 90 nM)
# Outline: as §1
# [17] = test system: PXR homodimer (NR concentration 270 nM)
# Outline: as §1
# [18] = test system: RARa:RXR (NR concentration 270 nM, RXRa partner concentration 90 nM)
# Outline: as §1
# [19] = test system: RARa homodimer (NR concentration 270 nM)
# Outline: as §1
# [20] = test system: RARb:RXRa (NR concentration 270 nM, RXRa partner concentration 90 nM)
# Outline: as §1
Sequence,PBM binding z-score [1],PBM binding z-score [2],PBM binding z-score [3],PBM binding z-score [4],PBM binding z-score [5],PBM binding z-score [6],PBM binding z-score [7],PBM binding z-score [8],PBM binding z-score [9],PBM binding z-score [10],PBM binding z-score [11],PBM binding z-score [12],PBM binding z-score [13],PBM binding z-score [14],PBM binding z-score [15],PBM binding z-score [16],PBM binding z-score [17],PBM binding z-score [18],PBM binding z-score [19],PBM binding z-score [20]
GTACCAAGGAGAATAGGTCGTTGATGAGTAGGCG,-0.287,-0.0565,-0.284,-0.316,-0.56,0.108,0.546,0.112,-0.237,-0.0411,-0.462,-0.173,-1.64,-0.217,0.315,0.103,-0.146,0.0615,0.574,0.136
GCTGCTAGGGCAACTGATGGTCAGCTAAAGCTCG,-0.599,-0.0812,-0.858,-0.846,-0.673,-0.536,-0.394,-0.642,-1.04,-0.914,2.82,1.23,-0.683,-1.08,-0.93,-0.816,-0.96,-0.619,-1.23,1.56
TGTCAAAGTTCAAAGGTAACGTATGTATCCACAC,7.33,6.48,4.88,4.63,1.63,5.67,8.6,7.61,5.63,7.23,0.0702,4.53,1.85,1.93,2.61,5.65,3.95,6.64,1.84,5.04
TCTGCTAGGTCAGTTGGCCAGCTAACGAGCTGCC,0.857,0.327,-0.78,-0.127,-0.163,1.2,-0.0379,1.3,0.758,1.1,2.81,2.82,0.783,0.614,-0.509,-0.116,-0.845,0.0154,-1.78,3.44
GCTAGCAGGCCATTTGTGTCACTCAATGACGGGC,-0.539,-0.568,-1.12,-1.03,-0.864,-0.398,0.274,-0.38,-0.669,-0.744,1.46,0.556,-0.775,-0.917,-0.822,-0.691,-0.552,-0.532,-0.827,0.161
TAACCTAGGTCAGATCGGGCCAGTATACGCTATA,2.84,2.52,0.693,1.64,0.561,2.29,1.87,2.06,0.906,1.62,1.82,3.4,0.884,-0.00517,1.09,1.54,-0.137,1.38,-0.0765,3.32
CGAGACAGGTGAAAGGTAACTCAGTCTGGTACGC,0.533,0.602,-0.513,0.732,-0.851,3.47,5.43,6.27,4.23,6.7,1.78,2.95,0.301,-1.14,1.05,0.75,-0.102,1.92,-0.282,1.19
TGTCAAAGTTCAAAGGTAACTTAAGTATCCACAC,7.43,6.57,4.91,5.29,1.88,5.97,9.03,7.64,5.83,7.46,0.229,4.39,1.49,1.25,2.75,5.84,3.49,6.36,1.36,5.23
CGAACTAGGGCAGAACAGGACAGTGAAGGATGAT,-0.103,-0.326,-0.302,-0.521,-0.666,1.4,2.24,1.47,0.448,0.819,5.8,5.34,0.749,1.12,0.692,-0.477,-0.0295,0.592,0.348,0.687
TCTCGCAGGACACGAAGGTCAGAGCTTTCCAGAG,1.36,1.16,0.275,1.43,-0.948,1.92,0.556,1.75,1.75,1.74,1.49,0.67,-1.01,-1.42,0.787,1.44,-0.0691,1.81,-0.422,2.74
GCTGCTAGCTCAGGTTGGTCAGCTAACGGGTACG,-0.68,-0.822,-0.914,-0.935,-1.25,-1.08,-0.612,-0.997,-1.04,-0.839,-0.142,-0.678,-1.21,-1.62,-1.31,-0.81,-0.881,-0.76,-2.27,-0.463
TCATAGAGGTAATACAGGTGAAAGTCGGCATCTA,0.717,1.43,-0.283,0.754,-0.377,1.85,0.997,1.86,3.1,2.46,2.41,1.82,0.716,0.411,0.49,0.522,-0.0711,1.04,0.214,0.478
CCGACTGGGGAATAAGGTTACCATAAGCCAGCCC,0.215,1.7,-0.22,0.69,-0.763,1.35,1.09,1.47,0.215,1.03,1.7,1.42,-0.845,-0.915,0.47,0.362,0.0229,1.11,-0.12,0.793
CCTTACGGGTCACTGACAGGTTCTAGCATTTGGA,4.75,3.1,0.00693,2.9,0.128,4.77,3.89,4.02,1.11,2.83,3.31,3.38,0.541,-0.487,1.98,2.71,-0.239,3.46,0.459,3.63
CGTCCAAGGTCAGCAGGTTAGTGAAAGCGACGTG,4.92,3.23,-0.206,2.36,-0.346,4.15,2.77,3.33,0.363,1.88,2.23,2.41,-0.261,-0.686,3.19,2.75,0.49,3.24,0.634,4.85
TCTGCTAGGTCAACGATGGTCAGCTATTCTGCTA,3.16,2.62,-0.457,1.39,-0.158,3.15,2.42,2.96,2,2.29,4.2,4.42,0.0784,0.733,0.972,1.41,-1.08,2.24,-0.753,4.11
CGAACGAGGGCATGAGTTGATAGCTAATGCCGAT,0.677,0.398,-0.532,0.00979,-0.952,1.51,1.53,1.5,0.214,0.782,2.71,2.2,0.229,-0.661,0.249,0.689,0.178,0.401,0.0358,2.08
TCTATTAGTTGATGAGGGCAACCGAAACAGCGGA,0.667,0.683,0.18,0.607,0.412,1.07,0.347,2,3.62,2.83,2.06,0.967,0.312,0.843,1,0.877,0.351,0.981,0.755,1.41
TGTCAAAGTTCCAAGGTAACGTAAGTATCCACAC,0.32,0.139,-0.0669,0.284,0.0682,0.321,0.758,1.18,0.448,1.04,-0.29,1.18,0.991,0.288,0.137,0.082,0.35,0.56,0.373,0.659
CGAACTAGGTCAGAACAGGACAGTGACGGATGAT,1.23,0.594,-0.065,0.276,-0.492,2.87,5.01,4.26,1.69,3.39,7.03,7.13,1.03,0.514,0.929,0.794,0.206,0.633,0.383,2.99
TCTTGTAGATCAAGCAGGTTACGAAAGCCTGAGT,0.426,0.343,-0.343,0.659,-0.527,1.03,0.00625,1.34,2.5,1.88,1.76,1.04,-0.0946,0.435,0.37,0.615,-0.0528,0.951,-0.22,0.516
ATCGAAAGGTCGACGAGGTGAGTATCCACCGTTT,3.97,3.28,-0.0498,2.63,0.248,4.28,2.41,3.45,0.781,2.21,0.709,1.86,0.578,0.779,1.21,2.78,0.403,3.19,0.424,3.84
TGAGACAGGTGAAGGTAACTCAGGTACGCAGTCG,-0.213,1.11,-0.351,0.233,-0.678,0.549,0.639,0.251,0.211,-0.17,-0.0775,0.991,0.178,-0.801,0.0963,-0.189,-0.538,0.124,-0.0291,0.697
TCTTGTAGATCAACAGGACGTTAAGAAAGATCGA,0.291,0.413,-0.398,0.173,-0.226,0.653,0.338,1.62,2.86,2.27,1.79,0.305,0.99,0.998,0.259,0.135,-0.241,0.574,0.262,-0.11
TCTGCTAGGTCAGTTGGTCAGCAAACGAGCTGCC,0.988,0.432,-0.424,0.394,0.405,1.36,0.418,1.65,1.19,1.41,2.75,2.88,0.288,0.656,0.233,0.285,-0.998,0.565,-1.22,3.25
TCAGACAGGTGAAGGTAACTCGGGTACGCAGTCG,1.07,2.93,0.00206,1.44,-0.167,1.46,0.656,2.33,3.89,3.22,2.75,1.56,-0.468,-0.323,0.71,0.846,0.151,0.795,0.419,1.46
AATACAGGGTCACTAGGCAAGAGTAGGTACGAAT,6.39,4.96,0.866,3.82,1.1,5.59,7.09,5.74,3.03,4.6,3.19,4.81,1.06,0.858,2.63,3.06,0.322,4.1,1.16,4.13
CCTAGCAGTCCAGGGTCACTCAAGCATTTCGCTT,1.93,1.87,-0.123,2.26,-0.47,3.08,0.115,1.17,-0.788,0.355,-0.136,0.647,-1.3,-1.13,1.01,2.58,2.51e-05,3.02,-0.3,2.33
